Among the data in PubChem BioAssay (NCI) are growth values, retold here.

What all share (experiment): NCI-60 one-dose screen, 48 h (100 = growth as untreated, 0 = no growth, -100 = all killed)
Settings in all cases: 10 µM unless noted

Assay [1] has as its system NCI-H23 lung.
Assay [2] has as its system NCI-H226 lung.
Assay [3] relates to NCI-H322M lung.
Assay [4] deals with HOP-62 NSCLC.
Assay [5] relates to NCI-H460 lung.
Assay [6] relates to HOP-92 NSCLC.
The subject of assay [7] is NCI-H522 lung.
In assay [8] the test system is A549/ATCC NSCLC.
In assay [9] the test system is 786-0 renal.
Assay [10] deals with COLO 205 colon.

Compounds without any hit were thinned out: in the full panel of roughly 83,000, 20% have a hit.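 Assay: single dose, 48 h. Readout: percent growth (0 = no net growth; negative = cell death). Active: <10.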 Unmarked numbers belong to inactive results. Activity calls are given as the source filed them.

As to `COc1ccc(/C=C\C(=O)/C=C/c2ccc(OC)cc2)cc1`, the growth in [1] was 84.7%; in assay [2] it was 81.4%; in [3], 99.6%; in assay [4] it was 95.4%; in assay [5], 107%; in [6], 109%. Further, the growth in assay [7] is 94.7%; in assay [8], 102%; in assay [9] it was 83.5%; in [10], 107%.
As to `CSc1nsc(N)n1`, the growth in assay [1] was 97.9%; in assay [2], 103%; in assay [3] it was 87.9%; in assay [4], 90%; in assay [5], 97.3%; in assay [6], 95.6%. For the same compound, the growth in assay [7] was 90.3%; in assay [8] it was 92%; in assay [9] it was 106%; in assay [10], 99.4%.
Regarding `Cc1ccc(C(C)C)c(OCC(=O)O)c1`, the growth in [1] was 107%; in [2] it was 105%; in [3], 107%; in assay [4], 101%; in assay [5] it was 107%; in [6], 98%. Further, the growth is 111% in assay [7], 90.8% in assay [8], 102% in [9] and 107% in [10].
Consider `O=C1C=C(c2ccccc2)C(O)(c2ccccc2)C1` (stereo not given), for which the growth in assay [1] is 99.1%; in [2] it was 101%; in assay [3] it was 106%; in [4] it was 101%; in assay [5] it was 110%; in assay [6], 163%. The growth in assay [7] is 94%; in assay [8] it was 93.4%; in assay [9] it was 99.1%; in assay [10], 104%.
For the compound `CCOC(=O)c1cc(Cl)c(O)c(Cl)c1`, the growth in assay [1] was 103%; in assay [2], 103%; in assay [3] it was 117%; in [4], 106%; in assay [5], 108%; in assay [6] it was 109%. For the same compound, the growth in assay [7] was 103%; in assay [8], 100%; in assay [9] it was 107%; in [10], 99.6%.
Take `N#Cc1ccc(OC(=O)Nc2c(Cl)cc(Cl)cc2Cl)cc1`: the growth was 109% in assay [1]; 107% in assay [2]; 100% in assay [3]; 103% in assay [4]; 139% in assay [5]; 98.9% in [6]. The growth is 89.8% in assay [7], 96.3% in assay [8], 100% in [9] and 128% in assay [10].
As to `C=C(c1ccc(N(C)C)cc1)c1ccc(N(C)C)cc1`, the growth in [1] is 16.2%; in [2] it was 44.3%; in assay [3] it was 29.7%; in assay [4], 23.1%; in [5], 6.37% (active); in [6], -2.12% (active). Moreover, the growth in [7] was -28.6% (active); in [8], 30.8%; in assay [9], 34.6%; in [10] it was -4.63% (active).
For `CCOC(=O)CSCCC#N`, the growth is 95.3% in assay [1]; 98.3% in assay [2]; 101% in assay [3]; 82.3% in assay [4]; 106% in assay [5]; 102% in [6]. The growth is 96.3% in assay [7], 101% in [8], 93.5% in assay [9] and 107% in [10].
Regarding `CCOC(=O)/C(O)=C(\C=N\C(=S)Nc1ccc(Cl)c(Cl)c1)C(=O)OCC`, the growth in [1] was 87.3%; in assay [2], 75.2%; in assay [3], 106%; in [4], 94.3%; in assay [5], 106%; in [6], 95.5%. For the same compound, the growth in assay [7] is 71.4%; in assay [8], 101%; in assay [9], 115%; in assay [10], 92.9%.
Take `C=C(OC(C)=O)c1ccccc1`: the growth was 97.1% in assay [1]; 107% in assay [2]; 113% in assay [3]; 85.5% in [4]; 102% in assay [5]; 87.5% in [6]. In addition, the growth in assay [7] is 88.5%; in assay [8] it was 86.7%; in assay [9] it was 104%; in assay [10], 109%.
Regarding `C=CCc1cc(OC)c(OC)c(OC)c1`, the growth in assay [1] is 95.6%; in assay [2], 104%; in assay [3] it was 117%; in assay [4], 104%; in assay [5] it was 97.1%; in [6] it was 108%. The growth in [7] was 101%; in assay [8], 96.2%; in assay [9], 108%; in assay [10], 108%.
Turning to `NC(=S)c1c(N)n(C2OC(CO)C(O)C2O)c2ncnc(N)c12` (stereo not given), the growth is -0.783% (active) in assay [1]; 14% in assay [2]; -25.8% (active) in assay [3]; 3.76% (active) in [4]; -0.26% (active) in assay [5]; -21.5% (active) in assay [6]. Further, the growth in [7] is -53.5% (active); in assay [8], 5.46% (active); in [9] it was -0.846% (active); in assay [10] it was -50.9% (active).
`Cc1ccc(NCN2C(=O)c3ccccc3C2=O)c(C)n1`: the growth in [1] is 112%; in assay [2], 103%; in assay [3] it was 103%; in [4], 110%; in [5], 111%; in assay [6], 102%. Further, the growth was 112% in assay [7], 107% in assay [8], 95.8% in [9] and 112% in assay [10].
`CSc1cnc2ccccc2n1`: the growth in assay [1] is 103%; in assay [2] it was 103%; in assay [3], 94.4%; in [4] it was 84.7%; in [5], 102%; in [6], 99.6%. In addition, the growth in assay [7] is 80%; in assay [8], 82.8%; in assay [9], 107%; in assay [10], 116%.
For the compound `COc1ccc2c(Cl)cc(NC(=O)Nc3c(C)cccc3C)nc2c1`, the growth in assay [1] is 96.9%; in [2] it was 4.58% (active); in assay [3] it was 54%; in [4], 6.88% (active); in [5] it was 31.4%; in [6] it was 41.3%. Further, the growth in [7] is 78.1%; in [8] it was 43.3%; in assay [9], 21%; in assay [10] it was 58.7%.
